The list is not random: actives were taken first. Their share in the collection is about 4.5%.
ALR inh = inhibitors of human sulfhydryl oxidase ALR; inhibition, % (test concentration not listed); purified ALR, DTT oxidation, H2O2 HRP-luminol luminescence; P55789; actives 3.8% (n = 290,000);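 active = mean replicate inhibition above about 79%, with every replicate also reaching it, limit read from the data; inconclusive = only one of the two criteria met; inactive = mean below limit and not every replicate reaching it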
Efflux pump inh = inhibitors of Candida antifungal efflux pumps expressed in yeast. S. cerevisiae Candida pump triplex, Nile Red efflux. inhibition, % at 10 µM. actives 0.44% (n = 330,000). AID 485275;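 active = plate passing quality check with inhibition over a set limit, or well fluorescence over plate mean plus 4 SD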;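 also: Nile Red retained in pooled yeast measured as flow cytometry median fluorescence; higher means more Nile Red kept so more efflux inhibition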
GRK2 inh = inhibitors of human GRK2 displacing RNA aptamer; bead flow cytometry, FAM-aptamer displacement from GRK2; AID 488847; actives 0.59% (n = 330,000); inhibition of aptamer binding, % at 10 µM;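 active = inhibition of aptamer binding above 40%, roughly 3 SD of noise, on plates passing a quality check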;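 also: median bead fluorescence of bound FAM aptamer so fluorescent compounds give negative values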
Rce1 inh = inhibitors of yeast Ras-converting enzyme; yeast membranes, quenched prenylated peptide cleavage fluorescence; calls only; actives 0.27% (n = 290,000); AID 2563;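 active = fall in fluorescence gain of 50% or more versus controls, with final raw signal at or below 3038400; inconclusive = same 50% fall but final raw signal above 3038400; inactive = fall in fluorescence gain under 50%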
HDAC3 inh = human HDAC3 inhibition | O15379 | recombinant HDAC3, fluorogenic peptide/trypsin coupled, fluorescence | inhibition, % at 8.3 µM | actives 0.15% (n = 320,000) | AID 2718; in the data active = inhibition above about 26%, passing the limit was not always enough; inconclusive = no clear call, values can overlap the other calls
Rtt109 HAT inh = C. albicans Rtt109 histone acetyltransferase inhibition. Q5AAJ8. purified Rtt109/Vps75, ThioGlo CoA-SH fluorescence, 4 h. inhibition, % at 34.9 µM. actives 0.16% (n = 330,000). AID 540336;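 active = inhibition of at least 50% in every replicate; inconclusive = best replicate reaches 50% inhibition but some replicates fall short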
Target sequence (Q5AAJ8 whole entry, looked up): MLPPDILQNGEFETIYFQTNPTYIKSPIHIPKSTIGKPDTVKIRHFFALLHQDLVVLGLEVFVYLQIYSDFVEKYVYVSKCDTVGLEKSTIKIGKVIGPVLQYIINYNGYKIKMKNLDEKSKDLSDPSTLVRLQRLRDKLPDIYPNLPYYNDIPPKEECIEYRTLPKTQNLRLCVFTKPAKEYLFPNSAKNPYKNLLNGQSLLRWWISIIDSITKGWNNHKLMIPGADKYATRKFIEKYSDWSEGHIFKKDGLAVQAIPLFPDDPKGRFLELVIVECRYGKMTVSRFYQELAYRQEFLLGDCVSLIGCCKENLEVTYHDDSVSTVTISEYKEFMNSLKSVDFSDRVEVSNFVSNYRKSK
GRK2 inh confirm = confirmation of human GRK2 inhibitors displacing RNA aptamer; shares compounds with GRK2 inh; bead-bound GRK2, FAM-aptamer displacement, flow cytometry; aptamer displacement, % at 10 µM; actives 4% (n = 2,000);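 active = aptamer displacement above 40%, near three times the noise of non-fluorescent compounds, on plates passing quality checks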;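 also: negative values mostly reflect intrinsic compound fluorescence rather than true enhancement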
Aptamer quench SP = aptamer fluorescence quenching in GRK2 counter-screen. 2,000 tested, under 10 active. fluorescence response (% of DMSO), % at 10 µM. shares compounds with GRK2 inh. Carboxyfluorescein RNA aptamer on beads, flow cytometry quenching; hits give low values;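 active = compounds that quench the bead-bound fluorescent RNA probe, cutting fluorescence to under half of the solvent control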;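 also: counterscreen run without GRK2 so only probe quenching by compound is measured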
GRK2 confirm 2 = confirmation of human GRK2 inhibitors binding RNA aptamer site. AID 504782. 360 tested, under 10 active. bead-bound GRK2, FAM-aptamer displacement, flow cytometry. shares compounds with GRK2 inh. inhibition of aptamer binding, % at 10 µM;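 active = inhibition of aptamer binding above 40%, about triple the noise seen with nonglowing compounds, on plates passing quality control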;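 also: negative values mostly come from compounds that fluoresce themselves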
FAM quench SP = aptamer fluorescence quenching in GRK2 counter-screen; shares compounds with GRK2 inh; carboxyfluorescein RNA aptamer beads, flow cytometry quenching; hits give low values; fluorescence response vs DMSO, % at 10 µM; 360 tested, under 10 active; AID 588494;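 active = response vs DMSO under 50%, meaning signal dropped by over half, treated as fluorescence quencher; inconclusive = no clear call, values can overlap the other calls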;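 also: labelled aptamer on streptavidin beads without GRK2 as a quench counter-screen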
Large screens that a line does not name were inactive (follow-up assays come after a bar, where shown).

O=C(NCc1nc(-c2ccc(C(F)(F)F)cc2)no1)Nc1cc(Cl)cc(Cl)c1	none
CCN(C(=O)C(C)OC(=O)c1nn(-c2ccccc2C(F)(F)F)cc1O)c1ccccc1 (centres undefined)	none (no result: Rce1 inh)
CC(c1ccco1)N(C(=O)C12CC3CC(CC(C)(C3)C1)C2)c1ccccn1 (centres undefined)	GRK2 inh 55 | GRK2 inh confirm inactive | Aptamer quench SP inactive
O=C(NC1CC1)c1ccc2c(c1)S(=O)(=O)c1cc(Cl)ccc1C2=O	none (no result: Rce1 inh, Rtt109 HAT inh)
CCOc1ccc(NC(=S)NC(=O)c2ccco2)cc1	GRK2 inh 74 | GRK2 inh confirm inactive | Aptamer quench SP inactive
CC(=O)Nc1ccc(NC(=O)c2ccc(-c3ccc([N+](=O)[O-])cc3)o2)cc1	none
Cc1ccc2nc(N3CCN(c4ccccc4F)CC3)c(C=O)c(=O)n2c1	GRK2 inh 64 | GRK2 inh confirm inactive | Aptamer quench SP inactive
O=C(CCS(=O)(=O)c1ccccc1)Nc1ccc(Cl)cn1	none | GRK2 inh confirm inactive | Aptamer quench SP inactive
COC(=O)CCC(=O)N1CCC(CCC(=O)NCc2ccc(F)cc2)CC1	none
O=C(NCCOc1nc(N2CCOCC2)nc(N2CCOCC2)n1)Nc1ccccc1	GRK2 inh 46 (no result: ALR inh) | GRK2 inh confirm inactive | Aptamer quench SP inactive
Cc1cc(N2CCOCC2)ccc1/C=C1\NC(=O)N(CC(=O)Nc2ccccc2C)C1=O	none | GRK2 inh confirm inactive | Aptamer quench SP inactive
CC(Cl)C(=O)Nc1ncc(C(F)(F)F)cc1Cl (centres undefined)	GRK2 inh 52 | GRK2 inh confirm inactive | Aptamer quench SP inactive
O=C(CSc1nnc(-c2ccc(Cl)cc2)n1Cc1ccco1)c1cccs1	none
CCNc1ccc(S(=O)(=O)N(C)C)cc1[N+](=O)[O-]	GRK2 inh 66 | GRK2 inh confirm inactive | Aptamer quench SP inactive
O=C1NC(=O)/C(=C\c2ccc(Br)o2)S1	GRK2 inh 90 | GRK2 inh confirm inactive | Aptamer quench SP inactive
CCOC(=O)C1CCCN(c2c(NCCc3cccc(C)c3)c(=O)c2=O)C1 (centres undefined)	none
C[C@H](CO)N1C[C@H](C)[C@@H](CN(C)C(=O)NC2CCCCC2)Oc2c(NS(=O)(=O)c3cn(C)cn3)cccc2C1=O	none (no result: Rce1 inh)
O=C(O)CCCNc1c(C(=O)Nc2ccc(Cl)cc2)cc([N+](=O)[O-])cc1[N+](=O)[O-]	none
Cc1ccc(F)c(C2C3C=CCC(c4cccc(-c5ccc(N(C)C)cc5)c4)C3C(=O)N2Cc2ccccc2)c1 (centres undefined)	none (no result: ALR inh) | GRK2 inh confirm inactive | Aptamer quench SP inactive
Cc1ccc2nc(-c3ccccn3)c(Nc3ccccc3C)n2c1	ALR inh 98, GRK2 inh 84 (no result: HDAC3 inh) | GRK2 inh confirm inactive | Aptamer quench SP inactive
COc1ccc(CN(C)C(=O)CCN=C2NS(=O)(=O)c3ccccc32)c(OC)c1	none (no result: Rce1 inh)
COCCSc1nnc(NC(=O)CCS(=O)(=O)c2ccccc2)s1	none | GRK2 inh confirm inactive | Aptamer quench SP inactive
Cn1cc(Br)c(NC(=O)/C=C/C(=O)O)n1	none
N/C(=N\OC(=O)c1ccc(Cl)cc1)c1ccc(Cl)cc1	none
Cc1cc(=O)[nH]c(SCC(=O)Nc2ccc(C)c(S(=O)(=O)N3CCCCC3)c2)n1	none
O=C(CSc1ccccc1F)NC(=O)c1ccccc1Br	none (no result: Rce1 inh)
CCN(CC)c1ccc(C(=O)OCC(=O)N(C(C)C)C(C)C)cc1	none
O=C1C2C(c3cccc(/C=C/c4ccccc4)c3)CC=CC2C(c2ccc(C(F)(F)F)cc2)N1Cc1ccccc1 (centres undefined)	none | GRK2 inh confirm inactive | Aptamer quench SP inactive

Compound activity as filed in PubChem BioAssay.
